Where “and” joins values, the source holds several entries; their conditions need not be identical. Identical values can stand only once. The campaign covered roughly 5,500 compounds. About 2,000 (36%) were called active. Another 18% or so got no clear call; they are omitted. No stated cut-off is given here; in the data, active means normalized growth mostly below about 0.91 (no sharp cut-off); inconclusive means no clear call, values can overlap the other calls; inactive means mostly above about 0.92. The list shows a part of the results.
Experiment: chemical genetic growth profiling, strain panel (AID 1159580);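 further: tested at 20 µM; growth read once vehicle control cultures reached saturation at 30 °C; 1 = growth at the plate median or of vehicle wells; lower values mean less growth of the strain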
Conditions: S. cerevisiae deletion strains, growth OD

Measured: normalized growth

CC(=O)S[C@@H]1CC2=CC(=O)CC[C@]2(C)[C@H]2CC[C@@]3(C)[C@@H](CC[C@@]34CCC(=O)O4)C12 (some centres undefined)
inactive: locus YAL013W, strain DEP1, hits give low values 1 | locus YAL021C, strain ccr4, hits give low values 1.01 | locus YAL026C, strain drs2, hits give low values 1.01 | locus YAL030W, strain snc1, hits give low values 1.01 | locus YBL061C, strain skt5, hits give low values 1.02 | locus YBR009C, strain hhf1, hits give low values 0.98 | locus YBR021W, strain FUR4, hits give low values 0.992 | locus YBR023C, strain chs3, hits give low values 1.01 | locus YBR171W, strain sec66, hits give low values 1.03 | locus YBR229C, strain ROT2, hits give low values 0.997 | locus YBR231C, strain swc5, hits give low values 1.04 | locus YBR279W, strain paf1, hits give low values 1.01 | locus YCL011C, strain gbp2, hits give low values 0.984 | locus YCL016C, strain dcc1, hits give low values 0.993 | locus YCL029C, strain bik1, hits give low values 1.03 | locus YCL061C, strain MRC1, hits give low values 1.04 | locus YCL069W, strain vba3, hits give low values 1.01 | locus YCR088W, strain abp1, hits give low values 1.01 | locus YDL005C, strain med2, hits give low values 1.01 | locus YDL035C, strain GPR1, hits give low values 1.01 | locus YDL040C, strain nat1, hits give low values 1.01 | locus YDL074C, strain BRE1, hits give low values 1.01 | locus YDL101C, strain DUN1, hits give low values 1.01 | locus YDL134C, strain PPH21, hits give low values 1.01 | locus YDL185W, strain tfp1, hits give low values 1.01 | locus YDL192W, strain arf1, hits give low values 1.03 | locus YDR001C, strain nth1, hits give low values 1 | locus YDR069C, strain doa4, hits give low values 1.03 | locus YDR101C, strain arx1, hits give low values 1.03 | locus YDR137W, strain rgp1, hits give low values 1 | locus YDR150W, strain NUM1, hits give low values 1 | locus YDR159W, strain sac3, hits give low values 0.972 | locus YDR162C, strain NBP2, hits give low values 1 | locus YDR195W, strain ref2 1.05 | locus YDR297W, strain sur2, hits give low values 1.02 | locus YDR318W, strain mcm21, hits give low values 1.02 | locus YDR334W, strain swr1, hits give low values 1 | locus YDR335W, strain msn5, hits give low values 1.02 | locus YDR388W, hits give low values 1.03 | locus YDR392W, strain spt3, hits give low values 0.951 | locus YDR502C, strain sam2, hits give low values 1.02 | locus YEL003W, strain gim4, hits give low values 1.01 | locus YEL037C, strain rad23, hits give low values 1.01 | locus YEL061C, strain CIN8 (second series), hits give low values 1.01 | locus YEL061C, strain CIN8, hits give low values 0.963 | locus YER015W, strain faa2, hits give low values 1.02 | locus YER016W, strain bim1, hits give low values 1 | locus YER110C, hits give low values 1.03 | locus YER111C, strain swi4, hits give low values 1.01 | locus YER155C, strain BEM2 (second series), hits give low values 1.07 | locus YER155C, strain BEM2, hits give low values 1.01 | locus YER167W, strain BCK2, hits give low values 1.01 | locus YFR010W, strain ubp6, hits give low values 1.02 | locus YGL078C, strain dbp3, hits give low values 1.03 | locus YGL086W, strain mad1, hits give low values 0.998 | locus YGL167C, strain pmr1, hits give low values 1.03 | locus YGL173C, strain kem1, hits give low values 1.02 | locus YGL227W, strain vid30, hits give low values 0.997 | locus YGL240W, strain doc1, hits give low values 1.05 | locus YGL248W, strain PDE1, hits give low values 1.01 | locus YGL253W, strain hxk2, hits give low values 0.97 | locus YGR078C, strain PAC10, hits give low values 0.984 | locus YGR135W, strain pre9, hits give low values 1.02 | locus YGR252W, strain gcn5, hits give low values 1 | locus YHR013C, strain ard1, hits give low values 1.01 | locus YHR027C, strain rpn1, hits give low values 1.01 | locus YHR030C, strain SLT2, hits give low values 0.996 and 1.06 | locus YHR079C, strain IRE1 (second series), hits give low values 1.03 | locus YHR079C, strain IRE1, hits give low values 1.08 | locus YHR094C, strain hxt1, hits give low values 1.03 | locus YHR129C, strain ARP1, hits give low values 1 | locus YHR142W, strain chs7, hits give low values 1 | locus YHR200W, strain rpn10, hits give low values 1.02 | locus YIL066C, strain RNR3, hits give low values 1 | locus YIL073C, strain SPO22, hits give low values 1.05 | locus YIL125W, strain kgd1, hits give low values 1.02 | locus YIR030C, strain dcg1, hits give low values 1.02 | locus YJL092W, strain hpr5, hits give low values 1.01 | locus YJL095W, strain BCK1 (second series), hits give low values 0.996 | locus YJL095W, strain BCK1, hits give low values 1 and 1.02 | locus YJL115W, strain asf1, hits give low values 1.02 | locus YJL129C, strain trk1, hits give low values 1.02 | locus YJL134W, strain LCB3, hits give low values 1 | locus YJL154C, strain vps35, hits give low values 1.02 | locus YJL164C, strain tpk1, hits give low values 0.983 | locus YJL166W, strain qcr8, hits give low values 1.04 | locus YJL168C, strain set2, hits give low values 1.02 | locus YJL187C, strain SWE1 (second series), hits give low values 1 | locus YJL187C, strain SWE1, hits give low values 1.02

From PubChem BioAssay AID1159580 (chemical genetic matrix, 2015)
